Results on seven compounds are retold here after PubChem BioAssay (NCATS).

Results filed as inconclusive are left out. Calls of active or inactive are those of the source. Unless noted, calls follow the shape of the dose curve; as a rule, active = well fitted curve in the direction sought with a large enough effect; inconclusive = small, poorly fitted or top-dose-only effect, or another doubt; inactive = no such curve, though single readings can be large; an effect the other way counts as inactive or inconclusive.

Experiment [1] deals with Glucocorticoid receptor (Homo sapiens) (UniProt P04150). Briefly: qHTS assay for small molecule agonists of glucocorticoid receptor signaling (AID 588532; active = well fitted curve in the direction sought with a large enough effect in the signal ratio, with a control signal flat; the % refers to the signal ratio;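 also: 100% = dexamethasone at 0.1 µM and 0% = DMSO only wells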). The following applies: HeLa MMTV-bla, beta-lactamase ratio, agonist, 18 h; stronger effect = higher value; percent of dexamethasone control, DMSO zero. In a few lines:
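Titration series, up to 92 uM, applied to GRE-bla HeLa cells for 18 h at 37 C. Detection by CCF4 FRET substrate after 2 h at RT.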
In general terms: Quantitative high-throughput screening tests each substance at several concentrations.

The nature of experiment [2]: qHTS assay for small molecule antagonists of peroxisome proliferator-activated receptor delta signaling (AID 588535; active = well fitted inhibition curve with a large enough effect in the signal ratio, with a control signal flat, not every such curve was filed as active; the % refers to the signal ratio;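 as to max response: cells co-treated with a PPAR-delta agonist as stimulator during compound exposure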). The following applies: HEK293T PPARd-UAS-bla, beta-lactamase FRET ratio, 18 h; 460 nm channel. In a few lines: (§1)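 GeneBLAzer PPAR-delta-UAS-bla HEK293T cells in medium with 2% charcoal/dextran FBS were preincubated 5 hrs at 37 C, then given compounds, incubated 18 hrs at 37 C, and read by CCF4 beta-lactamase fluorescence; IC50 from Hill fits.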

Experiment [3] addresses Peroxisome proliferator-activated receptor delta (Homo sapiens) (UniProt Q03181). The experiment is described as above. The following applies: HEK293T PPARd-UAS-bla, beta-lactamase FRET ratio, 18 h; series mostly up to 76.7 µM. The method, boiled down: as §1
Experiment [4] concerns the target Peroxisome proliferator-activated receptor gamma (Homo sapiens) (UniProt P37231). In words: qHTS assay for small molecule agonists of peroxisome proliferator-activated receptor gamma signaling (AID 588536; active = well fitted curve in the direction sought with a large enough effect in the signal ratio, with a control signal flat, not every such curve was filed as active; the % refers to the signal ratio;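 also: 0% = DMSO basal wells and 100% = rosiglitazone at 2 µM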). The following applies: HEK293 PPARg-UAS-bla, beta-lactamase ratio, 16 h, percent of rosiglitazone response, DMSO as zero; series mostly up to 76.7 µM. The method, boiled down: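 GeneBLAzer PPAR-gamma-UAS-bla HEK293 cells in 1% charcoal/dextran-treated FBS medium were treated 16 h at 37 C with compounds. Beta-lactamase activity was read by CCF4 ratio (460/530 nm). Response was normalized to 2 uM rosiglitazone (100%) and DMSO, then Hill-fitted for EC50 and efficacy.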

The target of experiment [5] is Vitamin D3 receptor (Homo sapiens) (UniProt P11473). Briefly: qHTS assay for small molecule antagonists of vitamin D receptor signaling (AID 588541; calls by dose curve;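 also: receptor activated by calcitriol during compound treatment; % is scaled to controls: 0 for no effect and ±100 for the full control effect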). The following applies: HEK293T VDR-UAS-bla, beta-lactamase ratio, antagonist mode; series mostly up to 76.7 µM. In a few lines:
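VDR-UAS-bla HEK293T cells (2000/well, 2% charcoal-stripped FBS) were treated with titrated compounds plus 1-alpha,25-dihydroxyvitamin D3 (50 nM or 3 nM final) for 16 h at 37 C. CCF4 beta-lactamase fluorescence was read; Hill fits gave IC50.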

Experiment [6] in a line: qHTS assay for small molecule agonists of retinoid X receptor alpha signaling (AID 588544). The following applies: HEK293T RXRa-UAS-bla, beta-lactamase reporter, 18 h; 530 nm emission.
Experiment [7] addresses Thyroid hormone receptor beta (Homo sapiens) (UniProt P10828). In words: qHTS assay for small molecule agonists of thyroid hormone receptor beta signaling (AID 588545; calls by dose curve;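 also: 0% = DMSO only and 100% = 10 nM T3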). The following applies: TR-UAS-bla GripTite HEK 293, beta-lactamase ratio, agonist mode, 18 h; series mostly up to 76.7 µM. In a few lines: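 TR-UAS-bla-GripTite HEK 293 cells in medium with 2% charcoal/dextran FBS, 0.1 mM NEAA and 1 mM sodium pyruvate were treated with titrated compounds for 18 hrs at 37 C. Beta-lactamase reporter was read with CCF4 dye (ex 405, em 460/530 nm); EC50 from Hill fits.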

Experiment [8] is described as follows: qHTS assay for small molecule antagonists of retinoid X receptor alpha signaling (AID 588546; active = well fitted inhibition curve with a large enough effect in the signal ratio, with a control signal flat, not every such curve was filed as active; the % refers to the signal ratio;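 also: cells stimulated with 9-cis-retinoic acid as agonist; % is scaled to controls: 0 for no effect and ±100 for the full control effect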). The following applies: HEK293T RXRa-UAS-bla, beta-lactamase ratio, antagonist mode; measured here: W530 green channel, cytotoxicity proxy. In a few lines: (§2)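 Beta-lactamase reporter inhibition, read as CCF4 fluorescence ratio (ex 405, em 460/530 nm) after 2 h at RT. HEK293T UAS-bla cells, 2500/well, were stimulated with 9-cis-RA at 500 or 100 nM final alongside test compound for 18 h at 37 C.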

Experiment [9] concerns the target Retinoic acid receptor RXR-alpha (Homo sapiens) (UniProt P19793). Described as above. The following applies: HEK293T RXRa-UAS-bla, beta-lactamase ratio, antagonist mode. In a few lines:
as §2

The nature of experiment [10]: qHTS assay for environmental chemicals that activate the Aryl hydrocarbon Receptor (AhR) signaling pathway (AID 651777). Also: nearly all actives have a fitted effect of over 15% in size. Also: potency is read from the fitted curve at half-maximal effect. As to activation: % of control where 0% means no effect. The following applies: 1A2-DRE human hepatoma cells, luciferase, 24 h; activation: stronger effect = higher value. In a few lines: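 Luminescence read-out: One-Glo added for 30 min at RT after 24 hr compound treatment (37 C, 5% CO2) of human hepatoma cells expressing a DRE/CYP1A2 promoter–luciferase reporter; increased signal indicates AhR activation.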

Experiment [11] addresses Peroxisome proliferator-activated receptor alpha (Homo sapiens) (UniProt Q07869). Briefly: qHTS assay for small molecule agonists of the peroxisome proliferator-activated receptor alpha (PPARalpha) signaling pathway (AID 651778). Also: % of control where 0% means no effect. The following applies: PathHunter PPARalpha complementation, chemiluminescence, 6 h; max response: stronger effect = higher value. In a few lines: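 Cells plated at 2,000/well and held overnight at 37 C, 5% CO2, then compound added by pin tool for 6 hr; after PathHunter detection reagent and 60 min at room temperature, chemiluminescence from enzyme complementation was read.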

Experiment [12] in a line: qHTS assay for small molecule agonists of the antioxidant response element (ARE) signaling pathway measured by Nrf2-dependant transcriptional activity (AID 720636; active = well fitted curve in the direction sought with a large enough effect in the repeat runs; an effect the other way counts as inactive or inconclusive;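 also: HepG2 cells with an ARE-driven luciferase reporter; % of control where 0% means no effect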). The following applies: ARE-luc HepG2, Nrf2 luciferase reporter, 16 h; series mostly up to 92.4 µM. In a few lines: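 HepG2 ARE-luc reporter line, 1% dialyzed FBS; 6 hr attachment at 37 C, compound pinned in, 16 hr at 37 C/5% CO2; ONE-Glo, 30 min RT, luminescence read.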

The nature of experiment [13]: qHTS assay for small molecule agonists of the antioxidant response element (ARE) signaling pathway measured by Nrf2-dependant transcriptional activity - cell viability counter screen (AID 720653; active = well fitted curve in the direction sought with a large enough effect in the repeat runs; an effect the other way counts as inactive or inconclusive; also: % is scaled to controls: 0 for no effect and ±100 for the full control effect). The following applies: ARE-bla HepG2 viability, CellTiter-Glo ATP luminescence, 16 h; max response: stronger effect = lower value. The method, boiled down: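 ARE-bla HepG2 cells (2,000/well) rested 5 hrs at 37C/5% CO2, then exposed to compounds in DMSO for 16 hrs. Viability was read in the same wells as intracellular ATP by luminescence, 30 min at room temperature after reagent addition.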

A short description of experiment [14]: qHTS assay for cell viability of HEK293 cells (AID 743288). Also: % is scaled to controls: 0 for no effect and ±100 for the full control effect; nearly all actives have a fitted effect of over 50% in size. The following applies: ATP luminescence (CellTiter-Glo), 18 h; max response: stronger effect = lower value. In a few lines: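 Environmental chemicals tested in qHTS format against parental HEK293 cells; 18 h treatment, 37 C; read-out ATP luminescence (CellTiter-Glo), 30 min RT development.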
A short description of experiment [15]: qHTS assay for cell viability of the p53RE-bla HCT-116 cell line (AID 743292). Also: nearly all actives have a fitted effect of over 55% in size. Also: potency is read from the fitted curve at half-maximal effect. The following applies: p53RE-bla HCT-116 viability, ATP luminescence, 16 h; series mostly up to 95 µM. In a few lines:
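Luminescent ATP quantitation (CellTiter-Glo) served as the viability read-out; reagent was added after 16 h compound exposure at 37 C and read after 30 min at room temperature. Cells: p53RE-bla HCT-116, 4,000 per well.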

In experiment [16] the target is Nuclear receptor subfamily 1 group I member 2 (Rattus norvegicus) (UniProt Q9R1A7). Briefly: qHTS assay for small molecule activators of the rat pregnane X receptor (rPXR) signaling pathway (AID 651751; call rule not given here; also: 0% is about no effect). The following applies: rPXR reporter cells, luciferase (One-Glo), 24 h.
Experiment [17] can be described thus: qHTS assay for small molecule activators of the human pregnane X receptor (PXR) signaling pathway (AID 720659; call rule not given here; also: 0% is about no effect). The following applies: DPX-2 HepG2 CYP3A4-luciferase, 24 h; series mostly up to 92.3 µM.
The target in experiment [18] is Thyroid hormone receptor beta (Homo sapiens) (UniProt P10828). Briefly: qHTS assay for small molecule antagonists of thyroid hormone receptor beta signaling (AID 588547; active = well fitted inhibition curve with a large enough effect in the signal ratio, with a control signal flat, not every such curve was filed as active; the % refers to the signal ratio;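 also: cells stimulated with 0.4 nM T3 agonist during compound exposure; % is scaled to controls: 0 for no effect and ±100 for the full control effect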). The following applies: TR-UAS-bla HEK293, beta-lactamase ratio, antagonist mode, 18 h. In a few lines: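 TR-UAS-bla GripTite HEK293 cells in 2% charcoal/dextran FBS medium were preincubated 4 h at 37 C, given compound (0.59 nM to 92 uM) plus 0.4 nM T3 (final) for 18 h, then CCF4 for 2 h at RT; Hill fit gave IC50.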

The nature of experiment [19]: qHTS assay for small molecule activators of the p53 signaling pathway (AID 651743; active = well fitted activation curve with a large enough effect in the signal ratio, not every such curve was filed as active; the % refers to the signal ratio; also: % of control where 0% means no effect). The following applies: HCT-116 p53RE-bla, beta-lactamase FRET ratio, 16 h; activation: stronger effect = higher value. In a few lines: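 p53RE-bla HCT-116 cells with a stably integrated beta-lactamase reporter under p53 response elements were plated, rested 5 hours at 37 C/5% CO2, then exposed to compounds in DMSO for 16 hours at 37 C. LiveBLAzer B/G FRET substrate was read after 2 hours at room temperature.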

In experiment [20] the target is Vitamin D3 receptor (Homo sapiens) (UniProt P11473). In words: qHTS assay for small molecule agonists of vitamin D receptor signaling (AID 588543; calls by dose curve;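 also: 0% = DMSO basal and 100% = reference agonist control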). The following applies: HEK293T VDR-UAS-bla, beta-lactamase ratio, 16 h; series mostly up to 76.8 µM. In a few lines:
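β-lactamase reporter, VDR-UAS-bla HEK293T, agonist mode. Cells plated 5 h at 37 °C, compound titration 16 h at 37 °C, CCF4 dye 2 h RT, ratio 460/530 nm. Hill fit → EC50, efficacy vs 50 nM 1α,25-(OH)2D3.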

Sequence of Peroxisome proliferator-activated receptor alpha (Homo sapiens) (Q07869 whole entry, looked up): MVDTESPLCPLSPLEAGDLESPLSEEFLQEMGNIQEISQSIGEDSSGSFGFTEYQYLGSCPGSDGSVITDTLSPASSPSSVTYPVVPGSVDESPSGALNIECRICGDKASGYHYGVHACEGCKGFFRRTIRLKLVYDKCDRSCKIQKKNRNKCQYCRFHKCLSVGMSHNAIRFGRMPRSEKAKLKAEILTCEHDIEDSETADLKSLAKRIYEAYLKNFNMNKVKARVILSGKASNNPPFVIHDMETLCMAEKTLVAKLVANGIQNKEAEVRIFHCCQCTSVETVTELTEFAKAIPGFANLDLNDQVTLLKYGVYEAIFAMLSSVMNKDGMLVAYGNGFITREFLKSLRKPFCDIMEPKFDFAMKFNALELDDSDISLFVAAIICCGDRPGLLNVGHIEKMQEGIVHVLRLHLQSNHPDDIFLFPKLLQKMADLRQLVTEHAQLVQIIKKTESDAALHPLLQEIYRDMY
Sequence of Thyroid hormone receptor beta (Homo sapiens) (P10828 whole entry, looked up): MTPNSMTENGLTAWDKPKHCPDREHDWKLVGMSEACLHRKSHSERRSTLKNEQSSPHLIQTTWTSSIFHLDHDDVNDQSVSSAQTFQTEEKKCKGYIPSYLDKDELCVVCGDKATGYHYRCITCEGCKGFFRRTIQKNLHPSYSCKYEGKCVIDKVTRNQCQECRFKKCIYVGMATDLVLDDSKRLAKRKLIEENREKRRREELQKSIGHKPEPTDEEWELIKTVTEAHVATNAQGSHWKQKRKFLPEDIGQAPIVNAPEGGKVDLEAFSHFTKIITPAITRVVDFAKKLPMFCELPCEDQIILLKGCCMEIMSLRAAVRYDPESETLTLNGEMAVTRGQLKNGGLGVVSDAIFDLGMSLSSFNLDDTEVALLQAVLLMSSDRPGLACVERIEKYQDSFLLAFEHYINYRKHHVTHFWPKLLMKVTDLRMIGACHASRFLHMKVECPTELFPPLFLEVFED
Sequence of Glucocorticoid receptor (Homo sapiens) (P04150 whole entry, looked up): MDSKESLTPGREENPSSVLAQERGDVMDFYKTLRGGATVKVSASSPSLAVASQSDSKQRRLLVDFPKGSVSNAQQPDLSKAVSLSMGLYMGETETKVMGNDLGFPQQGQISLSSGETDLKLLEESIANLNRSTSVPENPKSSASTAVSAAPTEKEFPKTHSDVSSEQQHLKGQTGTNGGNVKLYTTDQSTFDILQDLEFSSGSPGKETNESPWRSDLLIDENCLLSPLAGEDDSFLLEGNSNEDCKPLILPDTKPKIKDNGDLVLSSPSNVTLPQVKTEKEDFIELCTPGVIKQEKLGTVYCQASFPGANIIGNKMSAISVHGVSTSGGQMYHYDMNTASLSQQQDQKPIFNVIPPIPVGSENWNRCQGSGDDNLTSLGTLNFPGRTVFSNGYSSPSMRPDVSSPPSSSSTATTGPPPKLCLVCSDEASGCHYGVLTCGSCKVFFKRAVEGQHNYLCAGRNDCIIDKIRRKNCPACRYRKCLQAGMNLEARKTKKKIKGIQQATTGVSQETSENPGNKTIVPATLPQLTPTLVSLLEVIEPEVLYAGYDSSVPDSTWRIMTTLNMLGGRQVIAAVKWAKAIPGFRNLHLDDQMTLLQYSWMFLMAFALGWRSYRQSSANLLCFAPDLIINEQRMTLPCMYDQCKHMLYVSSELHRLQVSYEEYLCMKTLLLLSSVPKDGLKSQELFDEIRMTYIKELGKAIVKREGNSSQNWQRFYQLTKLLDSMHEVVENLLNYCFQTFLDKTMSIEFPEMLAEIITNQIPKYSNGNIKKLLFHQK
Sequence of Peroxisome proliferator-activated receptor delta (Homo sapiens) (Q03181 whole entry, looked up): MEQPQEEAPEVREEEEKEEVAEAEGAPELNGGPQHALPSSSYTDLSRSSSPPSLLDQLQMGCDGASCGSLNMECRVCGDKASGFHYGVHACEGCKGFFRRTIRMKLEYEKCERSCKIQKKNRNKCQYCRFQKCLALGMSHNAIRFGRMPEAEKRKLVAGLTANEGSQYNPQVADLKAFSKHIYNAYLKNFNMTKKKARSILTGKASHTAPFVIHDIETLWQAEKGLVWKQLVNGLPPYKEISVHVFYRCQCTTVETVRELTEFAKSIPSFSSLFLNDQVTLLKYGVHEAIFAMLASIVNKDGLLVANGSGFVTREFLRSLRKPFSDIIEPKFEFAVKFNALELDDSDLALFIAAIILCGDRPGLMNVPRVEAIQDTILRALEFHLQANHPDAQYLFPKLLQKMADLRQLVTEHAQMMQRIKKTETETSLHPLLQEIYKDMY
Sequence of Peroxisome proliferator-activated receptor gamma (Homo sapiens) (P37231 whole entry, looked up): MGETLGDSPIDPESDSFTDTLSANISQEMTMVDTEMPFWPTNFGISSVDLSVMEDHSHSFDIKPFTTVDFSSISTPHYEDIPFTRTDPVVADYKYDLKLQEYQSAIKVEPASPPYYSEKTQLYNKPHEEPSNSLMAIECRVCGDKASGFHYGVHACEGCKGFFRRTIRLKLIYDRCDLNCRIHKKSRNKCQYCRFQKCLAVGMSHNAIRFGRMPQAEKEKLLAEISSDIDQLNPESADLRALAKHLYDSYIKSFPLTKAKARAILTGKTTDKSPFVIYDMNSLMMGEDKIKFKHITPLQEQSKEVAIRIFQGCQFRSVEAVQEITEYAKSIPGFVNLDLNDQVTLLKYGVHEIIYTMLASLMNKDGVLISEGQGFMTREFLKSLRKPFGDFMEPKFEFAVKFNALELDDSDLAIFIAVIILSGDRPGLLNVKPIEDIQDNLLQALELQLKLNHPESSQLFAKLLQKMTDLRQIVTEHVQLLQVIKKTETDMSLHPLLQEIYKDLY
Sequence of Nuclear receptor subfamily 1 group I member 2 (Rattus norvegicus) (Q9R1A7 whole entry, looked up): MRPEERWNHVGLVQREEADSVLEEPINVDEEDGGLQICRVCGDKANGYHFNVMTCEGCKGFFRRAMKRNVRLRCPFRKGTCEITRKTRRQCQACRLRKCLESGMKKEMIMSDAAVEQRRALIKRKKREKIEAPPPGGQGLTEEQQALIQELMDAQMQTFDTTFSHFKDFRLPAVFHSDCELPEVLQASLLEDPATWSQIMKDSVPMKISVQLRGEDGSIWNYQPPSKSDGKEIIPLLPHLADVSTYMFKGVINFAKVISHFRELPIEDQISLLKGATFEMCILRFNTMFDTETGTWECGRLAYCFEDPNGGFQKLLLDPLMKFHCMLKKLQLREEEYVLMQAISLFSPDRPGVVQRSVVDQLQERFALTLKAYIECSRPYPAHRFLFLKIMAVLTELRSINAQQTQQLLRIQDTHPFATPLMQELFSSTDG
Sequence of Retinoic acid receptor RXR-alpha (Homo sapiens) (P19793 whole entry, looked up): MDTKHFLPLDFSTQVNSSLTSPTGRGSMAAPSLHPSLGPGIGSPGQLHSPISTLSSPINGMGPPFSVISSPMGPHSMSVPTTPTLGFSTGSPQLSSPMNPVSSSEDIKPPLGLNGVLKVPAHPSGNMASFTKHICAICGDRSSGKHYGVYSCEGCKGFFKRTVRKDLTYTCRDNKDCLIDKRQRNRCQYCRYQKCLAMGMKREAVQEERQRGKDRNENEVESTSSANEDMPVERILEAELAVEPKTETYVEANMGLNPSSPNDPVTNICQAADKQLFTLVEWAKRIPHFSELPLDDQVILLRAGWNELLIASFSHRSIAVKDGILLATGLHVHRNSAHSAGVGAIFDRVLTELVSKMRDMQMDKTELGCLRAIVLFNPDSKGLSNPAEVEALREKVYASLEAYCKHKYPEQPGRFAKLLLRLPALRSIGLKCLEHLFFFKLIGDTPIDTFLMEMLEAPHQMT
Sequence of Vitamin D3 receptor (Homo sapiens) (P11473 whole entry, looked up): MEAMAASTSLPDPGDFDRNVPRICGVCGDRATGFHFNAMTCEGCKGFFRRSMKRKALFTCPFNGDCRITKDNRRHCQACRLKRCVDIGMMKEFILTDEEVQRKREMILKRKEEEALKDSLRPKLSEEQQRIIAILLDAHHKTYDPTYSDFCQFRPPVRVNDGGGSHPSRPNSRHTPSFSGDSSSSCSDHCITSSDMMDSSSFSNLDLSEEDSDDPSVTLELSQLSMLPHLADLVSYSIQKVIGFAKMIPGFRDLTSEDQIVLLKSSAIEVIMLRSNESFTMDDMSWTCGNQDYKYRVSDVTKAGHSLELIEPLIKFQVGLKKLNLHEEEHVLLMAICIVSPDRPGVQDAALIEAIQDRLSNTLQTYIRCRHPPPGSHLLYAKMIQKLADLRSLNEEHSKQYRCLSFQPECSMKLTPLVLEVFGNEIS

Turning to `CCCCC(CC)COC(C)=O` (configuration not stated), the activation in experiment [1] was -0.969% (inactive); in [10], -1.93% (inactive). The max response in experiment [2] was 8.6%; in experiment [6], -20.2%; in [8], -1.25%; in [9], -2.2% (inactive); in [11], -0.237% (inactive); in experiment [13], 3.74% (inactive). The max response in experiment [14] was -7.43% (inactive); in experiment [16], -1.91% (inactive). The Potency result in [3], in [5], in experiment [7], in [12] and in experiment [15] was “inactive” in each case. For the same compound, the outcome in [4] and in experiment [17] was inactive.
On to `CCCCCCCCCCCCN`, for which the activation in [1] is -4.12% (inactive); in experiment [19] it was -7.19% (inactive); in [10] it was -1.22% (inactive). Further, the max response in [2] is -18.4%; in [6], 7.66%; in experiment [8] it was -2.37%; in experiment [9], 5.24% (inactive); in [13], -1.6% (inactive); in experiment [14], -1.85% (inactive). For the same compound, the max response in experiment [16] was 0.146% (inactive). The Potency entry in experiment [3], in [7], in experiment [12] and in experiment [15] was “inactive” in each case. For the same compound, the outcome in [4] and in [17] was inactive. Besides, in [18], the activity change % (negative = inhibition) was -7.43% (inactive).
For the compound `CC(C)CCCCOC(=O)c1ccccc1C(=O)OCCCCC(C)C`, the values for the activation in [1], in experiment [19] and in experiment [10] were -8.95% (inactive), -3.26% (inactive) and 0.811% (inactive), respectively. Besides, the max response in experiment [2] is -26.8%; in experiment [6], 6.42%; in experiment [8] it was -6.23%; in experiment [9], -8.08% (inactive); in experiment [11], 2.93% (inactive); in [13], -11% (inactive). Moreover, the values for the max response in experiment [14] and in experiment [16] were -17.5% (inactive) and 13.4% (inactive), respectively. The Potency entry in [3], in experiment [7], in experiment [12] and in [15] was “inactive” each time. Also, in [4], the result was inactive.
For `CC1=CC(=O)CC(C)(C)C1`, the activation in [1] was -9.62% (inactive); in experiment [19], 0.625% (inactive); in [10] it was 0.188% (inactive). Also, the max response in [2] is 13.3%; in experiment [6], -20.2%; in experiment [8], -3.41%; in experiment [9], -18.4% (inactive); in [11], 0.525% (inactive); in experiment [13] it was -10.2% (inactive). The max response in experiment [14] was -2.87% (inactive); in experiment [16] it was 1.52% (inactive). Further, the Potency result in experiment [3], in [5], in [7], in experiment [12] and in experiment [15] was “inactive” each time. The result in experiment [20] and in experiment [17] was inactive. Also, the activity change % (negative = inhibition) in experiment [18] is 1.58% (inactive).
For `O=C(O)c1cc(O)c2ccccc2c1O`, the activation was -13.3% (inactive) in [1] and -4.76% (inactive) in [19]. Besides, the Potency result in [7] was “inactive”. Moreover, the Potency in [10] was 14.1 µM (active); in experiment [15], 39.8 µM (active). Moreover, the max response in experiment [11] is -7.87% (inactive); in [16], 5.84% (inactive).
On to `CCCCC(CC)CN1C(=O)C2C3C=CC(C3)C2C1=O` (configuration not stated), for which the figures for the activation in [1], in [19] and in experiment [10] were -12.6% (inactive), -2.19% (inactive) and -3.03% (inactive), respectively. The result in [4] and in [20] was inactive. For the same compound, the Potency result in experiment [5], in experiment [7] and in [12] was “inactive” each time. For the same compound, the max response in experiment [8] is 8.85%; in experiment [9], -2.63% (inactive); in experiment [11] it was 7.9% (inactive); in experiment [13] it was 8.11% (inactive); in experiment [14], -5.32% (inactive). Further, the activity change % (negative = inhibition) in experiment [18] is 4.69% (inactive).
Consider `CCNc1nc(NC(C)CC)nc(OC)n1` (configuration not stated), for which the activation in experiment [1] was -21% (inactive); in experiment [19], -1.96% (inactive); in experiment [10], 2.63% (inactive). Further, the outcome in experiment [4], in experiment [20] and in experiment [17] was inactive. The Potency entry in experiment [5], in experiment [7], in experiment [12] and in experiment [15] was “inactive” in each case. For the same compound, the max response in experiment [6] is -13.5%; in experiment [8], -8.46%; in experiment [9], 7.45% (inactive); in experiment [11], 5.06% (inactive); in experiment [13] it was 16.1% (inactive); in experiment [14], -2.08% (inactive). Moreover, the max response in experiment [16] was 1.4% (inactive).
